Measurements: PubChem BioAssay (NCI)
Compounds without any hit were thinned out: in the full panel of roughly 83,000, 20% have a hit.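 Results are percent growth after 48 hours of single-concentration exposure. 100 means growth as in untreated cells, lower positive values show inhibition; negative values down to -100 show cell death.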 Activity calls are given as the source filed them. Rule for the calls: active = growth percent below 10; inactive = the rest.

Assays:
Assay in all cases: NCI-60 one-dose screen, 48 h (100 = growth as untreated, 0 = no growth, -100 = all killed)
Settings in all cases: 10 µM unless noted
SK-MEL-2 melanoma = system: SK-MEL-2 melanoma
SN12C renal = system: SN12C renal
UO-31 renal = system: UO-31 renal
TK-10 renal = system: TK-10 renal
ACHN renal = system: ACHN renal
CAKI-1 renal = system: CAKI-1 renal
A498 renal = system: A498 renal
CCRF-CEM leukemia = system: CCRF-CEM leukemia
MOLT-4 leukemia = system: MOLT-4 leukemia
EKVX NSCLC = system: EKVX NSCLC

Measured: growth

O=C(Oc1c(Cl)c(Cl)c(Cl)c(Cl)c1Cl)C1CCCN1C(=O)OCc1ccccc1 (stereo unspecified)
inactive: SK-MEL-2 melanoma 69.9% | SN12C renal 60% | UO-31 renal 56.1% | TK-10 renal 67.3% | ACHN renal 17% | CAKI-1 renal 90.4% | A498 renal 12.3% | CCRF-CEM leukemia 10.8% | MOLT-4 leukemia 15.5%

CCn1c(CN2CCN(Cc3ccccc3)CC2)nc2cc(NC(=O)c3cccs3)ccc21
active: SK-MEL-2 melanoma -50.1% | SN12C renal -87.6% | UO-31 renal -96.7% | TK-10 renal -94.1% | ACHN renal -79.2% | CAKI-1 renal -92.5% | A498 renal -91.6% | CCRF-CEM leukemia -39.2% | MOLT-4 leukemia -11.3%

Clc1ncnc2scc(C3COc4ccccc4O3)c12 (stereo unspecified)
active: CAKI-1 renal -18.7%
inactive: SK-MEL-2 melanoma 107% | SN12C renal 86.6% | UO-31 renal 59.5% | TK-10 renal 110% | ACHN renal 96.2% | A498 renal 97% | CCRF-CEM leukemia 22.3% | MOLT-4 leukemia 74.7%

COc1ccc(-c2n[nH]nc2-c2cc(OC)c3c(c2)OCO3)cc1
inactive: SN12C renal 23% | UO-31 renal 20.1% | TK-10 renal 47.7% | ACHN renal 29.6%
active: SK-MEL-2 melanoma 6.64% | CAKI-1 renal -2.7% | A498 renal -9.3% | CCRF-CEM leukemia -4.86% | MOLT-4 leukemia -15.3%

O=C(Nc1ccc(OS(=O)(=O)c2ccc(F)cc2)cc1)C12CC3CC(CC(C3)C1)C2
inactive: SK-MEL-2 melanoma 86% | SN12C renal 77.3% | UO-31 renal 83.8% | TK-10 renal 87.5% | ACHN renal 76.5% | CAKI-1 renal 79.2% | A498 renal 40.4% | CCRF-CEM leukemia 52.1% | MOLT-4 leukemia 33.3%

[O-]/[N+](=C\c1ccccc1)CC1(O)CCCCC1
inactive: SK-MEL-2 melanoma 111% | SN12C renal 94.5% | UO-31 renal 96.3% | TK-10 renal 103% | ACHN renal 99.2% | CAKI-1 renal 104% | A498 renal 82.9% | CCRF-CEM leukemia 101%

CC1=C(C(=O)Nc2ccc(F)cc2)C(c2ccccc2)C2=C(CC(C)(C)CC2=O)N1 (stereo unspecified)
inactive: SK-MEL-2 melanoma 89.4% | SN12C renal 70.1% | UO-31 renal 60.1% | TK-10 renal 104% | ACHN renal 82.7% | CAKI-1 renal 64.3% | A498 renal 47.1% | CCRF-CEM leukemia 62.3% | MOLT-4 leukemia 62.9%

C/C(=N\OC(=O)Nc1ccccc1)c1ccccc1
inactive: SK-MEL-2 melanoma 111% | SN12C renal 94.8% | UO-31 renal 88.7% | TK-10 renal 115% | ACHN renal 106% | CAKI-1 renal 114% | A498 renal 39.4% | CCRF-CEM leukemia 99.1% | MOLT-4 leukemia 94%

COc1ccc(-c2nc(-c3cc(OC)cc(OC)c3)[nH]c2-c2ccc(OC)cc2)cc1
inactive: SK-MEL-2 melanoma 29.4% | SN12C renal 70.6% | UO-31 renal 36.1% | TK-10 renal 62.2% | ACHN renal 41.3% | CAKI-1 renal 44.5% | A498 renal 66% | CCRF-CEM leukemia 11.1% | MOLT-4 leukemia 14.2%

CCOC(=O)c1ccc(NC(=O)NC2=NCCS2)cc1
inactive: SK-MEL-2 melanoma 76.6% | SN12C renal 45.4% | UO-31 renal 36.5% | TK-10 renal 97.5% | ACHN renal 78.9% | CAKI-1 renal 35.3% | MOLT-4 leukemia 19.7%
active: A498 renal -7.64% | CCRF-CEM leukemia 7.22%

O=C1C2=C(C(=O)c3c(O)ccc(O)c31)N(c1ccc(N3CCOCC3)nc1)Cc1ccccc1O2
active: SK-MEL-2 melanoma -42.1% | EKVX NSCLC -9.79% | SN12C renal -85.2% | TK-10 renal -98.7% | A498 renal -50.1% | CCRF-CEM leukemia -10.1% | MOLT-4 leukemia -24.4%

CC(C)N1CCN(c2ccncc2S(=O)(=O)N2CCN(C)CC2)CC1
inactive: SK-MEL-2 melanoma 107% | SN12C renal 98.4% | UO-31 renal 87.3% | TK-10 renal 101% | ACHN renal 101% | CAKI-1 renal 98.5% | A498 renal 107% | CCRF-CEM leukemia 98.4% | MOLT-4 leukemia 104%

CCC(=O)NC(O)C(Cl)(Cl)C(C)Cl (stereo unspecified)
inactive: SK-MEL-2 melanoma 106% | SN12C renal 98.8% | UO-31 renal 91.5% | TK-10 renal 112% | ACHN renal 100% | CAKI-1 renal 99.4% | A498 renal 107%

CC1=C(C(=O)Nc2ccc(F)cc2)C(c2ccc(Cl)cc2)C2=C(CC(C)(C)CC2=O)N1 (stereo unspecified)
inactive: SK-MEL-2 melanoma 97.5% | SN12C renal 86.7% | UO-31 renal 64% | TK-10 renal 113% | ACHN renal 94.4% | CAKI-1 renal 72.7% | A498 renal 54.4% | CCRF-CEM leukemia 78.8% | MOLT-4 leukemia 73.1%

COc1ccc2nc(C)cc(Nc3ccccc3O)c2c1
active: SN12C renal -22.9% | UO-31 renal -56.1% | ACHN renal -38.9% | CAKI-1 renal -0.0846%
inactive: SK-MEL-2 melanoma 67.7% | TK-10 renal 21.2% | A498 renal 89.8% | CCRF-CEM leukemia 50.7%

COC1CC(N)C2OC(c3ccccc3)OCC2O1 (stereo unspecified)
inactive: SK-MEL-2 melanoma 114% | SN12C renal 99.3% | UO-31 renal 97.6% | TK-10 renal 101% | ACHN renal 99.3% | CAKI-1 renal 96.8% | A498 renal 111% | CCRF-CEM leukemia 93.3%

CCN(CC)CCCC(C)N/C(c1cccc(OC)c1)=c1\c(=O)[nH]n(-c2c3ccccc3nc3ccccc23)c(=O)\c1=C(/NC(C)CCCN(CC)CC)c1cccc(OC)c1 (stereo unspecified)
active: SK-MEL-2 melanoma -75.2% | SN12C renal 5.78% | UO-31 renal -48.5% | TK-10 renal -23% | ACHN renal -61.8% | CAKI-1 renal 1.65% | A498 renal -85.9%

CCC1CCc2nc3sc(C(=O)Nc4cccc(F)c4)c(N)c3cc2C1 (stereo unspecified)
inactive: SK-MEL-2 melanoma 63.3% | SN12C renal 94.4% | UO-31 renal 67.2% | TK-10 renal 77% | ACHN renal 67.9% | CAKI-1 renal 57.9% | A498 renal 50.5% | CCRF-CEM leukemia 47.9% | MOLT-4 leukemia 37.5%

CSC1=NC(=Nc2c(C)cccc2C)C2(CCC(C(C)(C)C)CC2)N1c1ccc(Cl)cc1 (stereo unspecified)
inactive: SK-MEL-2 melanoma 49.9% | SN12C renal 42.1% | UO-31 renal 34.8% | TK-10 renal 61.3% | ACHN renal 34.5% | CAKI-1 renal 12% | A498 renal 71.5% | CCRF-CEM leukemia 36.9% | MOLT-4 leukemia 23.5%

Cc1ccc(CSCc2ccc(C(=O)NC3CC3)o2)cc1
inactive: SK-MEL-2 melanoma 75.6% | SN12C renal 83.2% | UO-31 renal 74.7% | TK-10 renal 90.6% | ACHN renal 63.1% | CAKI-1 renal 64.5% | A498 renal 53.3% | CCRF-CEM leukemia 62.1% | MOLT-4 leukemia 62.6%

Clc1cc(Br)ccc1-c1ccc(CNCC2CCNCC2)o1
inactive: SK-MEL-2 melanoma 76.8% | SN12C renal 86.3% | TK-10 renal 32.2% | CAKI-1 renal 68.6% | A498 renal 81.8% | CCRF-CEM leukemia 24% | MOLT-4 leukemia 55.6%
active: UO-31 renal -58.5% | ACHN renal 3.97%

COc1ccc(/C=C/C(=O)c2ccc(NC(=O)CSc3nnc(-c4ccc(OC)cc4)n3-c3ccccc3)cc2)cc1
inactive: SK-MEL-2 melanoma 95.5% | EKVX NSCLC 95.5% | SN12C renal 96.5% | TK-10 renal 109% | ACHN renal 106% | A498 renal 109% | CCRF-CEM leukemia 95% | MOLT-4 leukemia 88%

Cc1ccc(Nc2nc(NCCO)c3ccccc3n2)cc1C
active: CAKI-1 renal 2.38% | A498 renal -11.9% | CCRF-CEM leukemia 8.3%
inactive: SK-MEL-2 melanoma 39.5% | SN12C renal 21.5% | UO-31 renal 24.6% | TK-10 renal 38.5% | ACHN renal 33.1% | MOLT-4 leukemia 24.1%

COc1ccc(/C=C/C(=O)c2ccc(NC(=O)CSc3nnc(-c4ccc(Cl)cc4)n3-c3ccccc3)cc2)cc1
inactive: SK-MEL-2 melanoma 104% | EKVX NSCLC 89.4% | SN12C renal 91.2% | TK-10 renal 113% | ACHN renal 103% | A498 renal 84.6% | CCRF-CEM leukemia 94.9% | MOLT-4 leukemia 65.5%

FC(F)(F)C1=NNC(c2ccc3ccccc3c2)=NN1
inactive: SK-MEL-2 melanoma 111% | SN12C renal 93.7% | UO-31 renal 65.6% | TK-10 renal 129% | ACHN renal 90.1% | CAKI-1 renal 102% | A498 renal 90.5% | CCRF-CEM leukemia 92.4% | MOLT-4 leukemia 107%

Cn1c(=O)c2[nH]c(Cc3ccc4c(c3)OCO4)nc2n(C)c1=O
inactive: SK-MEL-2 melanoma 122% | EKVX NSCLC 97.8% | SN12C renal 95.1% | TK-10 renal 113% | ACHN renal 92.1% | CCRF-CEM leukemia 87% | MOLT-4 leukemia 122%

Cc1ccc(N2C3c4ccccc4N(S(=O)(=O)c4ccc(C)cc4)C2c2ccccc2N3S(=O)(=O)c2ccc(C)cc2)cc1
inactive: SK-MEL-2 melanoma 111% | SN12C renal 94.9% | UO-31 renal 91.1% | TK-10 renal 128% | ACHN renal 95.2% | CAKI-1 renal 100% | A498 renal 97% | CCRF-CEM leukemia 89.2% | MOLT-4 leukemia 93.5%

O=C(C=P(c1ccccc1)(c1ccccc1)c1ccccc1)CCl
active: SK-MEL-2 melanoma -47.4% | SN12C renal -19.3% | UO-31 renal -95.4% | TK-10 renal -46.2% | ACHN renal -85.7% | CAKI-1 renal -74.9% | A498 renal -35.8% | CCRF-CEM leukemia -3.6% | MOLT-4 leukemia -35.8%

CCOC(=O)Nc1ccc2nc(-c3cscn3)[nH]c2c1
inactive: SK-MEL-2 melanoma 32.4% | SN12C renal 51.1% | UO-31 renal 50.9% | TK-10 renal 63.2% | ACHN renal 73.9% | CAKI-1 renal 39.3% | A498 renal 41.8% | CCRF-CEM leukemia 70.8% | MOLT-4 leukemia 49.9%

CC(C)N=C1CCCC1C(=S)SSC(=S)C1CCCC1=NC(C)C (stereo unspecified)
inactive: SK-MEL-2 melanoma 94.7% | SN12C renal 58.1% | UO-31 renal 54.3% | TK-10 renal 109% | ACHN renal 68.4% | CAKI-1 renal 39.3% | A498 renal 83.4% | CCRF-CEM leukemia 22.9% | MOLT-4 leukemia 61.2%

CNCCCNc1ccnc2cc(Cl)ccc12
active: SK-MEL-2 melanoma -64.5% | SN12C renal 2.75% | UO-31 renal -34.4% | TK-10 renal -11.4% | ACHN renal -31.6% | CAKI-1 renal -29.7% | A498 renal -78.2% | CCRF-CEM leukemia -17.1% | MOLT-4 leukemia 2.58%
